A short description of the test: qHTS for Inhibitors of Cell Surface uPA Generation: FP59 Counterscreen for Cherry-picked Compounds. Particulars: FP59 anthrax toxin cytotoxicity counterscreen, cells; series mostly up to 115 µM.

Records with an inconclusive call do not appear. A call without a number means that no potency is given here. Active and inactive are the calls of the source. Calls follow the shape of the dose curve; as a rule, active = well fitted activation curve with a large enough effect; inconclusive = small, poorly fitted or top-dose-only effect; inactive = flat fitted curve, though single readings scatter.

`COC(=O)CSc1nc(N2CCOCC2)c2c(c1C#N)CCCC2`: the Potency result was “inactive”.
The entry for `CN(C)CCNC(=O)Nc1ccc([N+](=O)[O-])cc1` is “inactive”.
The entry for `CC(C)c1ccc(NC(=O)COc2ccc(S(=O)(=O)N3CCOCC3)cc2)cc1` is “inactive”; for `CCCCn1c(N)c(N(Cc2ccccc2OC)C(=O)COc2ccc(C)cc2)c(=O)[nH]c1=O` it is “inactive”; for `O=C1NCCN1C(=O)N(c1ccccc1)c1ccccc1` it is “inactive”.
The entry for `O=C(O)CNC(=S)N(Cc1ccccc1)Cc1cccnc1` is “inactive”.
Consider `CC(C)(C)OC(=O)C[C@@H]1C/C=C\C[C@@H](CC(=O)N(CCO)Cc2ccccc2)C(=O)N[C@H](Cc2c[nH]c3ccccc23)COC1=O`, for which the Potency result was “inactive”.
The entry for `COCCCN1CC23C=CC(O2)C(C(=O)O)C3C1=O` (configuration not stated) is “inactive”.
As for `COc1cccc(C(=O)NCc2ccc3[nH]c(C)cc3c2)c1`, the Potency entry was “inactive”.
Turning to `Cc1noc(C)c1COc1ccc(C(=O)O)cc1`, the Potency result is “inactive”.
The entry for `CC(C)C(=O)Nc1nnc(SCc2cccc(F)c2)s1` is “inactive”; for `Cc1nc2ccc(Br)cn2c1C(=O)N/N=C\c1ccccc1Cl` it is “inactive”; for `S=C(Nc1ccccc1Oc1ccccc1)NC1CCCC1` it is “inactive”.
The entry for `O=C(COC(=O)c1cccc([N+](=O)[O-])c1)NNC(=O)c1cccs1` is “inactive”; for `COc1ccc2cc(CCNC(=O)c3ccc4c(c3)OCO4)c(=O)[nH]c2c1` it is “inactive”; for `Cc1ccsc1/C=C(\C#N)C(=O)NC1CCS(=O)(=O)C1` (configuration not stated) it is “inactive”.
In the case of `CCC(C)Sc1nnc(NS(=O)(=O)Cc2ccccc2)s1` (configuration not stated), the Potency entry is “inactive”.

The values above are taken from PubChem BioAssay AID720517 (National Center for Advancing Translational Sciences (NCATS), 2013).
